Screens deposited in PubChem by National Center for Advancing Translational Sciences (NCATS).
Sampled rows, rich in hits. Any-hit rate of the full collection: about 21%.
Shiga toxin inh: A qHTS for Small Molecule Inhibitors of Shiga Toxin. Vero cells, Shiga toxin protein synthesis inhibition reporter. inhibition, % at 38.7 µM. 290,000 tested, 9.2% active. AID 2315, 2010; in the data active means inhibition mostly above about 28%, no sharp cut-off; inactive means mostly below about 43%; further: 0% is about no effect
Pf growth 48h: Primary qHTS for delayed death inhibitors of the malarial parasite plastid, 48 hour incubation. 310,000 tested, 5.9% active. AID 504832, 2011. P. falciparum luciferase growth in erythrocytes, 48 h. Potency, µM (top dose mostly 28.7 µM), for inactives: top-dose activity change, negative = inhibition, most hits filed as inhibitors; further: potency means the concentration at half of the fitted maximal effect; on the % scale 0 is the no-effect control and ±100 the full control effect
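Cell-based growth assay: transgenic P. falciparum expressing firefly luciferase, cultured in red cells within RPMI 1640 containing 0.5% w/v Albumax, 24 mM bicarbonate and gentamycin. A drop in luciferase activity indicates inhibition.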
NS1 function inh: qHTS Assay for Inhibitors of Influenza NS1 Protein Function | 270,000 tested, 0.4% active | Potency, µM (titrated, usually from 46.1 µM), inactives show at the highest dose activity, positive = more growth | AID 2326, 2010; calls by dose curve; further: potency means the concentration at half of the fitted maximal effect; actives are rising curves; nearly all actives have a fitted effect of over 50% in size
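Recovery from NS1-induced slow growth read by OD600 in budding yeast switched to galactose assay medium (pH 6.0, -URA) at 1:100 dilution. Compound 23 nl per well; the matching strain lacking NS1 serves as control.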
Pf growth 96h: Primary qHTS for delayed death inhibitors of the malarial parasite plastid, 96 hour incubation; Potency, µM (highest dose often 28.7 µM), inactives show at the top dose activity change, negative = inhibition, usual class: inhibitors; P. falciparum luciferase reporter growth, 96 h; 320,000 tested, 6.9% active; further: potency means the concentration at half of the fitted maximal effect; on the % scale 0 is the no-effect control and ±100 the full control effect
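Infected RBCs, 2% Hct / 0.05% parasitemia final; luciferase-reporter P. falciparum; cpd 96 h, 37 C, 5% CO2; luciferase detection reagent; luminescence.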
CHX counter: Cycloheximide Counterscreen for Small Molecule Inhibitors of Shiga Toxin; cell reporter, cycloheximide protein synthesis inhibition counterscreen; max response, %; 300,000 tested, 12% active; AID 2314, 2010; in the data active means max response mostly above about 13%, no sharp cut-off; inactive means mostly below about 14%; further: read at 38.3 µM for the half of the compounds with a filed dose; 0% is about no effect
The depositor's hits bear a star; ? = inconclusive; . = not tested or not shown; [ ] = another dose, or the depositor's remark. Unless noted, the call rests on the fitted dose curve; in most records, active means well fitted inhibition curve with a large enough effect; inconclusive means small, poorly fitted or top-dose-only effect, or another doubt; inactive means no such curve, though single readings can be large or run the other way.

SMILES	Shiga toxin inh	Pf growth 48h	NS1 function inh	Pf growth 96h	CHX counter
Cc1nn(Cc2ccc(F)cc2Cl)c(C)c1[N+](=O)[O-]	0.5	-0.5%	-1.6%	38.1%[5.75 µM]	-2.2
Cc1cc(C)c(OCC(=O)OCC(=O)NNC(=O)c2ccccc2F)c(C)c1	.	-23.1%	.	7.1%	.
O=S(=O)(Nc1ccc2nc(C(F)(F)F)[nH]c2c1)c1ccccc1	-15.0	11.7µM*	4.6%	18.2%	-1.4
CCCC(=O)Nc1ccc2nc(SCC(=O)Nc3ccc(N4CCOCC4)c(Cl)c3)sc2c1	150.3*	?	3.9%	?	52.1*
COc1ccccc1CNCC(=O)Nc1cc(S(=O)(=O)N2CCCCCC2)ccc1Cl	-5.8	9.28µM*	-1.6%	?	4.8
O=C(COc1ccc(Br)cc1)N1CCc2ccccc21	111.1*	35.6%	-4.4%	58.6%	26.7*
COc1ccc(COC(=O)c2cc(S(=O)(=O)N3CCCCC3)ccc2N2CCOCC2)cc1	.	3.2%	.	21.2%	.
Cc1noc(C)c1COc1ccccc1C(=O)NNC(=O)c1ccccc1	.	0.1%	.	14.2%	.
C#CCOCCOCCOCCNc1nc(N2CCN(C(=O)CCCCCCCCCCNC(=O)[C@@H](CCSC)n3cc(CCO)nn3)CC2)nc(N2CCN(C(=O)CCCCCCCCCCNC(=O)[C@H](CCC(=O)O)n3cc(CCCCCN)nn3)CC2)n1	.	5.22µM*	.	10.4µM*	.
CCN(CC(=O)Nc1ccc(N2CCOCC2)cc1)C(=O)COc1ccccc1OC	27.2	-3.2%	1.8%	13.9%	20.1
N#Cc1ccc(CSc2ncnc3c2cnn3Cc2ccccc2)cc1	8.8	?	-4.8%	7.38µM*	-3.1
Cc1cc(C)nc(SCc2cnc(C)nc2N)n1	-8.8	?	0.3%	80.0%	-0.3
O=C(CNC(=O)c1ccc(Br)o1)NC1CCCCC1	-5.6	14.3%	6.3%	80.7%	1.4
CN1CCn2c1nc(N1CCOCC1)nc2=O	-6.4	-14.8%	7.9%	.	-1.7
CCCNC(=O)c1cccc(Br)c1	-3.2	20.4%	.	?	-3.5
O/N=C/c1cccc[n+]1CCCCCC[n+]1ccccc1/C=N/O	-10.1	?	9.8%	?	-2.2
O=C1c2oc3ccc(F)cc3c(=O)c2C(c2ccncc2)N1CCN1CCOCC1 (stereo unspecified)	-3.9	19.3%	?	-3.5%	-1.5
CCCNC(=O)C(Cc1ccccc1)NC(=O)c1cccc([N+](=O)[O-])c1 (stereo unspecified)	.	8.28µM*	.	?	.
CC(C)(C)c1csc(NC(=O)c2ccc(Cl)s2)n1	102.6*	3.7µM*	-62.4%	.	62.8*
Cn1c(=O)n(C)c2cc(NC(=O)c3ccc(F)cc3)c(Br)cc21	-9.7	?	-3.2%	2.94µM*	-0.2
CC1(C)Nc2ccccc2C(=O)N1NC(=O)c1ccccc1	-4.0	31.2%	.	?	1.8
CC(C)(C)C1CCC(C(=O)Nc2ccccc2N2CCOCC2)CC1 (stereo unspecified)	.	9.28µM*	.	?	.
CSCC[C@H](NC(=O)OC(C)(C)C)C(=O)N/N=C/c1ccc2nccnc2c1	2.8	-9.0%	-2.5%	?	5.8
Nc1ccn([C@@H]2O[C@H](CO)[C@@H](O)[C@@H]2O)c(=O)n1	2.4	19.8%	1.5%	37.6%	-1.0
Nc1cnn(C2CCCO2)c(=O)n1 (stereo unspecified)	16.1	15.8%	?	?	-2.5
SMILES	Shiga toxin inh	Pf growth 48h	NS1 function inh	Pf growth 96h	CHX counter
COc1cc(OC)c(C2Nc3ccccc3NC3=C2C(=O)CC(C)(C)C3)cc1OC (stereo unspecified)	14.4	-14.0%	17.6%	?	-2.5
O=C(N/N=C/c1c[nH]c2ccccc12)c1cc(Cl)ccc1O	43.9*	30.1%	-54.3%	1.0%	45.3*
CC(C)(C)c1nc2ccc(NS(=O)(=O)c3ccc(F)c(F)c3F)cc2[nH]1	-7.9	?	-6.6%	20.4%	-2.8
CN(Cc1ccccc1)C(=O)COC(=O)c1ccc(Cl)cc1N	46.5	12.2%	.	16.7%	28.7*
O=C(N/N=C/c1cn(-c2cccs2)nc1-c1ccccc1)c1ccccc1O	94.1*	?	22.8%	6.57µM*	49.4*
N#C/C(=C\c1c(N(Cc2ccccc2)Cc2ccccc2)nc2ccccn2c1=O)C(N)=O	-5.9	4.65µM*	1.9%	?	-2.7
